Test results from ChEMBL document CHEMBL3988442, “University of Dundee, Small-Polar-MMV Screening Library” (2021).
For some assays here: Entries with a potency or affinity are not part of this list.

Assays:
Set-up in all cases: scale not given: direction of the effect not stated beside the values
[1] = molecular target: Protein translocase subunit SecA (Escherichia coli (strain K12)) (UniProt P10408); assay: Assay to Identify E. coli SecA ATPase Inhibitors; format: functional; details: 30 µM
[2] = molecular target: T1, Ubiquitin-activating enzyme e1, putative (Leishmania donovani (strain BPK282A1)) (UniProt E9BSI1); assay: Leishmania donovani Ubiquitin Activating Enzyme (LdE1); format: functional; details: 30 µM
T1 sequence (whole entry): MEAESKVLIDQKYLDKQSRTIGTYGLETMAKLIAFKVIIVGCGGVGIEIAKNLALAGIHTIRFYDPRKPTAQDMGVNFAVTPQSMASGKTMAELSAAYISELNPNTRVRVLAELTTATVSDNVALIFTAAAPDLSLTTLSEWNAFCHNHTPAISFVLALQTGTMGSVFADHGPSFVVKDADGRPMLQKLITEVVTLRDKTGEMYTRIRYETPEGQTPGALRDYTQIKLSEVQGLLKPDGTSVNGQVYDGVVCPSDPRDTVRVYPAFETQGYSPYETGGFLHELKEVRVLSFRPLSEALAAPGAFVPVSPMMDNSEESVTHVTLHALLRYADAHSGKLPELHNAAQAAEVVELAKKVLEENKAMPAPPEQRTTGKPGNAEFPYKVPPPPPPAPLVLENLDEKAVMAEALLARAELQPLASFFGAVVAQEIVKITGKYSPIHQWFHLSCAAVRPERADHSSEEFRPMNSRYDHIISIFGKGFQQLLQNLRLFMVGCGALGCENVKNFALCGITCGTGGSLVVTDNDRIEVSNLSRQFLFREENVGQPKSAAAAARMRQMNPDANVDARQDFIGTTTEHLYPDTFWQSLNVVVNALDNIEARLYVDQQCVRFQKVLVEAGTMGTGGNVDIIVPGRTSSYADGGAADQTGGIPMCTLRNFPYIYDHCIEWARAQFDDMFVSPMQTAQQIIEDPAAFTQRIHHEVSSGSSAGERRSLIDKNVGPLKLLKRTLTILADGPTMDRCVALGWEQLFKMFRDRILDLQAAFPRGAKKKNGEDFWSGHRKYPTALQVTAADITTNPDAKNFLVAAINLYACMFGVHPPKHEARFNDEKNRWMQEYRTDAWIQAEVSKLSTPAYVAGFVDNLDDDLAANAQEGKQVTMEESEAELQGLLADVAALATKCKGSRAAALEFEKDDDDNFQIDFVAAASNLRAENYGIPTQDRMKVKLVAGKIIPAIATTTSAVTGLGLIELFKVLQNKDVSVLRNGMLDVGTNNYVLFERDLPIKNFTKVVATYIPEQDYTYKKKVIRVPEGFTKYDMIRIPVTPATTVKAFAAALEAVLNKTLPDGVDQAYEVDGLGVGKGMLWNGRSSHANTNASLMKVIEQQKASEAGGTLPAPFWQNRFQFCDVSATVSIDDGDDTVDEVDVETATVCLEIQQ

[3] = molecular target: AMP-activated protein kinase, AMPK (Homo sapiens) (UniProt P54646+O43741+P54619+Q9UGJ0+Q9Y478+Q13131+Q9UGI9); assay: AMP-dependent Kinase enzyme assay. An in vitro enzyme assay that detects ADP turnover that is directly proportional to AMPK activity. This uses naive AMPK that is activated during the assay with MK-8722; format: functional; details: 30 µM
[4] = molecular target: Sialic acid-binding Ig-like lectin 9 (Homo sapiens) (UniProt Q9Y336); assay: Hs-Siglec9 ALPHAscreen SOP 20170721; details: 10 µM
Sialic acid-binding Ig-like lectin 9 (Homo sapiens), sequence (Q9Y336 whole entry): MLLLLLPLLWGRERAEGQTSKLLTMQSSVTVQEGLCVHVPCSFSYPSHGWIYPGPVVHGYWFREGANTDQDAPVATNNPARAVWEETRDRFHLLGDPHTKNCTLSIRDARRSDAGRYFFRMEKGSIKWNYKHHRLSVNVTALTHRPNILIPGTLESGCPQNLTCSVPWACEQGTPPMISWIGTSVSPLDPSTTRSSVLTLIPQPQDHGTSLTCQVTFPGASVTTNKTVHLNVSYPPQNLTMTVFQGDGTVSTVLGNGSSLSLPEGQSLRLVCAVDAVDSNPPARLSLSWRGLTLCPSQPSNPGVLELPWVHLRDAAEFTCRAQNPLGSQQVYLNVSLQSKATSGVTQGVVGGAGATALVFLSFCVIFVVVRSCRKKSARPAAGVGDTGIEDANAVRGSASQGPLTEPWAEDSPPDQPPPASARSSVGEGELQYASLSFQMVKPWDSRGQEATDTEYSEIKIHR

Trypanosoma cruzi = assay: Trypanosoma cruzi phosphomannomutase and mannose-1-phosphate guanylyltransferase assay; format: functional; details: 10 µM
[5] = molecular target: T2, Arginase-2, mitochondrial (Homo sapiens) (UniProt P78540); assay: in vitro enzyme assay to detect the production of urea directly proportional to the activity of Arginase II; format: functional; details: 33.3 µM; further: in the data most compounds retested in dose-response had high values
T2 sequence (whole entry): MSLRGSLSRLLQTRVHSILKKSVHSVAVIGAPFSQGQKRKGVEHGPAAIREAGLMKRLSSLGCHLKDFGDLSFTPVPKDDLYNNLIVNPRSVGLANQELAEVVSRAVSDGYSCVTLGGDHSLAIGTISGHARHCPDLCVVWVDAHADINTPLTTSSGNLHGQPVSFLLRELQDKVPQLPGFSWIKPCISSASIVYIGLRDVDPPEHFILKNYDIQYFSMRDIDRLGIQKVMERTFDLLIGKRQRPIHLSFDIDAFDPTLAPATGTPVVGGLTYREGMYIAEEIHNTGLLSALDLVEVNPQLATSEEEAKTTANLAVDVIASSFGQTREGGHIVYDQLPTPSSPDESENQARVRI

[6] = molecular target: T3, Proteasome subunit beta (Trypanosoma cruzi) (UniProt O96673); assay: Trypanosoma cruzi proteasome chymotrypsin-like activity (TcProtChymo) assay.; further: in the data most compounds retested in dose-response had high values; format: functional; details: 9.37 µM
T3 sequence (whole entry): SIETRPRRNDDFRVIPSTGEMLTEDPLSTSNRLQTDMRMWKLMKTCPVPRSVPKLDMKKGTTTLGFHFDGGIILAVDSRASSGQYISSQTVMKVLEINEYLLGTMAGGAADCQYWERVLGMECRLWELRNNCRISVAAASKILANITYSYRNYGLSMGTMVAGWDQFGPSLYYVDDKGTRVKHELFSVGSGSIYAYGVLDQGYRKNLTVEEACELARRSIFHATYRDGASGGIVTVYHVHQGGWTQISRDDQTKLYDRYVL

Homo sapiens = species: Homo sapiens; assay: To identify inhibition of the IFN signalling (Jak-Stat) pathway via expression of an eGFP reporter gene under the control of an IFN-stimulated response element (ISRE) containing MxA promoter.; format: functional; details: 30 µM
[7] = molecular target: T4, Tyrosyl-tRNA synthetase, putative (Trypanosoma cruzi (strain CL Brener)) (UniProt Q4DSP6); assay: Trypanosoma cruzi tyrosyl tRNA synthetase (TcYRS) _High Tyrosine SOP; format: functional; details: 30 µM; further: in the data most compounds retested in dose-response had high values
T4 sequence (whole entry): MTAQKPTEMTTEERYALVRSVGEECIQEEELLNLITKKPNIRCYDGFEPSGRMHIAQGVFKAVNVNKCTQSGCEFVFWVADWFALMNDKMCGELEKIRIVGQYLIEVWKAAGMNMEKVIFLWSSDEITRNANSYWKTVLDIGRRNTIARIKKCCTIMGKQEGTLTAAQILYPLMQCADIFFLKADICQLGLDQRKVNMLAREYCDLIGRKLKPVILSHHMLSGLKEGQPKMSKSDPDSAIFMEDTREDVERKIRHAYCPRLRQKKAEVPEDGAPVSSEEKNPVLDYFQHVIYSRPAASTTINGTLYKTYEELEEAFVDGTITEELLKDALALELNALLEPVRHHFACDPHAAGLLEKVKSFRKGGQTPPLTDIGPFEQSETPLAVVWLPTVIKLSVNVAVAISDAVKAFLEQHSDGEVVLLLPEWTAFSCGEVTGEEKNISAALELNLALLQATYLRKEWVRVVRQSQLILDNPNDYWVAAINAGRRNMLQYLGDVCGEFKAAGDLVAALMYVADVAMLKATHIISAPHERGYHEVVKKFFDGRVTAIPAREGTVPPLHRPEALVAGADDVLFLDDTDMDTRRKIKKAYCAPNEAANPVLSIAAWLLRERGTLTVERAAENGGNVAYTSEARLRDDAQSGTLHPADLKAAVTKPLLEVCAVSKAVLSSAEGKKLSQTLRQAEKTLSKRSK

[8] = molecular target: T4, Tyrosyl-tRNA synthetase, putative (Trypanosoma cruzi (strain CL Brener)); assay: Trypanosoma cruzi tyrosyl tRNA synthetase (TcYRS) SOP; format: functional; details: 30 µM
[9] = molecular target: Chromo domain-containing protein 1 (Saccharomyces cerevisiae (strain ATCC 204508 / S288c) (Baker's yeast)) (UniProt P32657); assay: ScCHD-1 Enzyme Inhibition Assay; format: functional; details: 30 µM; further: in the data most compounds retested in dose-response had high values
Chromo domain-containing protein 1 (Saccharomyces cerevisiae (strain ATCC 204508 / S288c) (Baker's yeast)), sequence (P32657 whole entry, the tested form may be a part): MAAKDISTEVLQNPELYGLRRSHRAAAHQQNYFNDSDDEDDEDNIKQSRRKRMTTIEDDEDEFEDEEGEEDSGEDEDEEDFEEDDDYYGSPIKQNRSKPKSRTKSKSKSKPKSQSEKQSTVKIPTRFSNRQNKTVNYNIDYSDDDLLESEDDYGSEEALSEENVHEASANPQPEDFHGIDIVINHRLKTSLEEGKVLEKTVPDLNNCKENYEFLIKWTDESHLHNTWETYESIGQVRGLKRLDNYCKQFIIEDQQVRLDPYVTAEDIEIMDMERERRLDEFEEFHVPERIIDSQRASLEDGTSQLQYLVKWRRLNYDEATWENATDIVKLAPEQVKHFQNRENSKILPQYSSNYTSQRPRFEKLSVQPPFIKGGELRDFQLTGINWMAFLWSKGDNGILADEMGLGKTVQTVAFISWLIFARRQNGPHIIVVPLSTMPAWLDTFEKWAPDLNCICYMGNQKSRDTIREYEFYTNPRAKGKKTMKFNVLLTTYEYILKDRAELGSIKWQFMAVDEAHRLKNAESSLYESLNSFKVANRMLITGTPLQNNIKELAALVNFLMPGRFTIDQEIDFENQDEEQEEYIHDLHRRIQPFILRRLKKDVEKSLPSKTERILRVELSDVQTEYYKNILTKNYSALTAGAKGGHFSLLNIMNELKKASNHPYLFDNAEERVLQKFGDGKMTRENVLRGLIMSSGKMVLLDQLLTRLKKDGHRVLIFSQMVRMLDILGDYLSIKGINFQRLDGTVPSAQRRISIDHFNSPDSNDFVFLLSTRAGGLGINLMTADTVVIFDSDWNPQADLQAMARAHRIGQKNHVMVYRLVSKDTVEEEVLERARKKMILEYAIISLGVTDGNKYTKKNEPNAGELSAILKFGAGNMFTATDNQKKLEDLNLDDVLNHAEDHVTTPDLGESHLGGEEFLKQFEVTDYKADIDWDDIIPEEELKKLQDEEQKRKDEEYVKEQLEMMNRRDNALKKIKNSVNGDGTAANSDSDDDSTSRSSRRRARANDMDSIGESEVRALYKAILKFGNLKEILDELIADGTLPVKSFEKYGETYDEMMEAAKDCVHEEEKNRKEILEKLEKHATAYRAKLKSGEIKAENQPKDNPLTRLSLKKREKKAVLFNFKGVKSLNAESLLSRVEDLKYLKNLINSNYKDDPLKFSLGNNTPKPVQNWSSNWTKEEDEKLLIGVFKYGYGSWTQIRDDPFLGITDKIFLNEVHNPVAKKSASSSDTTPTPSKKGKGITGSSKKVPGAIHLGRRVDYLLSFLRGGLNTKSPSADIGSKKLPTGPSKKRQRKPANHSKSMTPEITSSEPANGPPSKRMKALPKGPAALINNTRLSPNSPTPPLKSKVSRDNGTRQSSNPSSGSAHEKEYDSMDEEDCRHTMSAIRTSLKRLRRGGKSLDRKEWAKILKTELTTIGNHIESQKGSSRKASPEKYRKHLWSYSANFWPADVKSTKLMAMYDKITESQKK

Protein translocase subunit SecA (Escherichia coli (strain K12)), sequence (P10408 whole entry): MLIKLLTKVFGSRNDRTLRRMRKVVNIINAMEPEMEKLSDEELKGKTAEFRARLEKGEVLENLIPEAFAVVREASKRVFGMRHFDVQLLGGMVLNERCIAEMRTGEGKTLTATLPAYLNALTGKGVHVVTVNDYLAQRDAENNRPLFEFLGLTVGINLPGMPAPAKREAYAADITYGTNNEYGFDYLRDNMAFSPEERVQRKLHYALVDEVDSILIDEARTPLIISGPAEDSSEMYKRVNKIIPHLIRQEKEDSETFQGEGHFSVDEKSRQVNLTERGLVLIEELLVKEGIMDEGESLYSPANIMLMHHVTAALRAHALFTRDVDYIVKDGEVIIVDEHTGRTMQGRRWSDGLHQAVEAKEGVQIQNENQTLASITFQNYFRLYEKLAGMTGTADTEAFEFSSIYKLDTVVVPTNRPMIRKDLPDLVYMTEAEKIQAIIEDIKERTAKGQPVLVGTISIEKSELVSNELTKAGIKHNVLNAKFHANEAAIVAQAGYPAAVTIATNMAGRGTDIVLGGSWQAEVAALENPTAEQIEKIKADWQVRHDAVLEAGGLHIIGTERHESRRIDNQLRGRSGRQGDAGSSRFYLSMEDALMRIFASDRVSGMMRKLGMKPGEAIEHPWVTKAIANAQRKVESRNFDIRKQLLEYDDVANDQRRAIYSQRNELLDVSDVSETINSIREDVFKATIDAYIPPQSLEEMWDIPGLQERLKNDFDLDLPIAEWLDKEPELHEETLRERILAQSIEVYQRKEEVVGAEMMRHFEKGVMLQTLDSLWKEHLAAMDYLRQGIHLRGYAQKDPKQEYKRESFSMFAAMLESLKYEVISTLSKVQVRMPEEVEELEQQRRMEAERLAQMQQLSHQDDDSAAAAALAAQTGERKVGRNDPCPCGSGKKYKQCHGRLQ

Row | Structure (SMILES) | Percent Effect [1] [%] | Percent Effect [2] [%] | Percent Effect [3] [%] | Percent Effect [4] [%] | Percent Effect (Trypanosoma cruzi) [%] | Percent Effect [5] [%] | Percent Effect [6] [%] | Percent Effect (Homo sapiens) [%] | Percent Effect [7] [%] | Percent Effect [8] [%] | Percent Effect [9] [%]
1 | Cc1cccc2c1cnn2CCCNC(=O)C(C)C | -4.75 | 13 | 0.24 | 14.3 | 7.96 | -5.52 | 6.16 | 5.24 | 5.38 | 11.1 | -0.927
2 | Cn1cc(Br)c(=O)c(NS(=O)(=O)c2cc(F)ccc2Cl)c1 | -3.11 | 2.7 | -8.02 | 5.84 | 9.07 | -2.38 | 13.3 | 6.19 | 0.529 | -2.44 | -0.642
3 | CCn1ccnc1CN1CCN(CCOc2cccc(C#N)c2)CC1 | -4.35 | 21.1 | -6.98 | -4.93 | 5.64 | -0.383 | 11.9 | 4.93 | 8.33 | 19.5 | -13
4 | CCC(CNC(=O)c1ccc(=O)[nH]n1)N1CCc2ccccc2C1 (configuration not stated) | 0.395 | 13.5 | -10.4 | 10.4 | 3.48 | 11.4 | 17.9 | 2.58 | 7.94 | 12.2 | -3.16
5 | CCc1nc(CN2CCN(C(=O)COCc3ccccc3)CC2)no1 | -6.48 | 8.11 | -6.87 | 35 | 4.4 | 25.1 | 10.7 | -6.99 | 2.15 | 8.64 | -11.6
6 | Cn1cc(C(=O)NC[C@@H]2OC[C@H]3CN(S(C)(=O)=O)CC[C@H]32)cn1 | -0.605 | -74 | -4.74 | 17 | 7.74 | -1.6 | 11 | 9.87 | 5.21 | 1.24 | -6.34
7 | c1cnc(NCc2cncc3c2CCN(Cc2cccs2)C3)nc1 | -0.336 | 10.7 | 8.51 | -0.683 | -7.28 | 2.1 | 9.43 | 12.1 | 3.19 | 8.97 | -5.11
8 | COc1c(C2CCCN2C(=O)Cc2c(C)noc2C)c(C)nn1C (configuration not stated) | -4.91 | 15.2 | -0.162 | 8.65 | 0.661 | 0.38 | 0.0819 | -12.4 | 7.39 | 16.5 | -6.93
9 | N#CC1(C(=O)N2CCN(Cc3cscn3)CC2)CCCC1 | -4.16 | 10.1 | -7.12 | -4.28 | -8.78 | 2.66 | 3.19 | 29.4 | 0.493 | 1.27 | -7.41
10 | Cc1ccc([C@@H]2CN(S(=O)(=O)N(C)C)C[C@H]2N(C)C)cc1 | -5.32 | 13.5 | -7.05 | 37 | 3.42 | 45.9 | 8.84 | -3.64 | 4.3 | 11.1 | -14.3
11 | O=C(NC1CCCC1)N1CCCC(c2nccn2Cc2ccncc2)C1 (configuration not stated) | -3.14 | 4.17 | 2.03 | 9.67 | 8.07 | -0.883 | 7.54 | -38.2 | 4.21 | 5.13 | -4.06
12 | O=C(Cc1ccccc1F)N1CCN(C(=O)c2cccc(F)c2)CC1 | 0.735 | 7.89 | -4.8 | -9.01 | -7.69 | 3.55 | 18.9 | 13.3 | 0 | -59.7 | 27.2
13 | O=c1[nH]c(CCN2CCCC(Cn3cncn3)C2)nc2ccccc12 (configuration not stated) | -4.26 | 13.5 | 0.62 | 16.8 | 6.78 | 0.924 | 2.33 | 14.5 | 4.95 | 11 | -3.63
14 | Cc1nsc(N2CCCN(c3nc(C4CC4)ns3)CC2)n1 | -2.5 | 11 | 9.09 | 5.05 | 4.9 | 19.1 | 10.1 | 5.1 | 1.07 | 5 | -4.56
15 | CN(C)C(=O)N1CCN(Cc2noc(Cc3ccccc3)n2)CC1 | -2.44 | 0 | -1.46 | 6.32 | -0.661 | -2.28 | -0.409 | -0.594 | 2.46 | -3.8 | -2.99
16 | O=C(Cc1ccccc1)N1CCC2(CC(=O)N(c3cccc(F)c3)C2)C1 (configuration not stated) | -5.5 | 2.7 | -5.09 | -3.6 | -1.86 | 1.74 | 6.09 | -6.6 | 3.23 | 3.7 | 2.85
17 | CC(O)CN1CCC(CNCc2cccc(OC(C)C)c2)CC1 (configuration not stated) | -8.77 | 8.11 | -23.9 | 28.4 | 8.21 | -9.22 | 1.26 | 9.15 | 6.4 | 23.5 | -14.8
18 | Cc1cc(CN(C)C(=O)NC2CCN(Cc3ccccc3)C2)no1 (configuration not stated) | -1.84 | 18.4 | -5.49 | -5.79 | 4.51 | -2.3 | 15.4 | -0.406 | 8.33 | 21.9 | -12
19 | CC(=O)N1CCC(C(=O)NCCN2CCCCC2)CC1 | -1.49 | 9.72 | -3.56 | -2.74 | 0.875 | 1.77 | 17.5 | -6.46 | 4.21 | 5.13 | -2.32
20 | COCCN1C[C@@H](C)[C@@]2(COCCN(C(=O)c3cnc(C)cn3)C2)C1 | 0.144 | 10.7 | 6.23 | 3.86 | -3.28 | -21.3 | 12.7 | -11.1 | -5.21 | 12.5 | -6.61
21 | Cc1ccc(S(=O)(=O)N2C[C@@H]3C[C@@H](NC(=O)C(C)(C)C)[C@@H]3C2)cc1 | -5.99 | 14.9 | 5.25 | 4.69 | 2.77 | -3.48 | 12.3 | 2.6 | 3.23 | 9.09 | -22.4
22 | O=C(NCCNc1ncccn1)Nc1cc(C(F)(F)F)c[nH]c1=O | -4.49 | 8.11 | 2.74 | 1.17 | 1.02 | -2.4 | 0.539 | 8.76 | 6.93 | 15.8 | -3.38
